From PubChem BioAssay
Most compounds without a hit are left out; they make up all but 2.2% or so of the library.
Mm-Cpn inhibitor – Inhibitors of TCP-1 ring complex (TRiC) of Methanococcus maripaludis (MmCpn): qHTS; 330,000 compounds, 0.031% hits; Chaperonin Mm-Cpn (Methanococcus maripaludis); purified Mm-Cpn ATPase, ADP Transcreener TR-FRET; Potency, µM (series often up to 76.9 µM), inactives show at the highest dose activity, negative = inhibition, hits mostly inhibitors; further: potency means the concentration at half of the fitted maximal effect; on the % scale 0 is the no-effect control and ±100 the full control effect; nearly all actives have a fitted effect of over 80% in size
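ATPase turnover read by TR-FRET ADP competition (Eu cryptate antibody/ADP-d2, 665/590 nm): 10uM ATP final, 25nM Mm-CPN final, 30 min 37degC after 10-min compound preincubation, pH 7.4 Tris/KCl/MgCl2/DTT buffer.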
CCT modulator – High-Throughput Screening for Modulators of Cytosolic Chaperonin Activity | purified chaperonin ATPase assay, HTRF ADP detection, 30 min | activity change, % (no concentration beside the values), hits read low | 360,000 compounds, 0.3% hits; in the data active means activity change below about -30%; further: on the % scale 0 is the no-effect control and ±100 the full control effect
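ATPase activity: ADP formed was measured by HTRF Transcreener (665/615 nm ratio) after 30 min at 37 deg C with 10 uM ATP. Compounds screened at one 76 uM concentration against 40 or 20 nM TRiC in Tris pH 7.4/KCl/MgCl2/DTT buffer.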
GLP-1R agonist – qHTS of GLP-1 Receptor Agonists; Potency, µM (titrated, usually from 45.6 µM), without a hit: top-dose activation, hits mostly activators; HEK293 GLP-1R CRE-luciferase, luminescence, 4-6 h; cells express a hypersensitive GLP-1R form; 380,000 compounds, 0.007% hits; Glucagon-like peptide 1 receptor (Homo sapiens), P43220; further: potency means the concentration at half of the fitted maximal effect; % of control where 0% means no effect
Target sequence (P43220 whole entry, looked up): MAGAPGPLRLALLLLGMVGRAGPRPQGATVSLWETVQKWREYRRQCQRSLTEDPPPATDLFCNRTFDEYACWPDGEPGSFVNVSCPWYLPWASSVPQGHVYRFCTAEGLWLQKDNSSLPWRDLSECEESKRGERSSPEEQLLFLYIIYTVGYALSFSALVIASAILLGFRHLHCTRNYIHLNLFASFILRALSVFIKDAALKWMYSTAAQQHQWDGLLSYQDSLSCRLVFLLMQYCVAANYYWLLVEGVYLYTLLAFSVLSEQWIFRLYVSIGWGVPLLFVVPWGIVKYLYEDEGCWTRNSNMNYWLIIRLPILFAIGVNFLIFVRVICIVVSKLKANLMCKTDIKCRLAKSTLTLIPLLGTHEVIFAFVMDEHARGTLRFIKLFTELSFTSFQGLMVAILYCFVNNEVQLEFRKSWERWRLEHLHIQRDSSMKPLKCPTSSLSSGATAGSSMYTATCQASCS
GLP-1R inv ag – qHTS of GLP-1 Receptor Inverse Agonists (Inhibition Mode). HEK293 GLP-1R CRE-luciferase, luminescence, 24 h; GLP-1R form is constitutively active. Potency, µM (series often up to 38.3 µM), inactives show at the top dose activity change, negative = inhibition, most hits filed as inhibitors. 410,000 compounds, 1.6% hits; further: potency means the concentration at half of the fitted maximal effect; on the % scale 0 is the no-effect control and ±100 the full control effect; nearly all actives have a fitted effect of over 55% in size
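Seeding at 200 cells/uL, 12 h culture, 24 hr compound treatment, then luciferase reagent and a luminescence read; cells are HEK293 stably expressing a constitutively active GLP-1R plus cAMP-responsive luciferase.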
uPA surface inh – qHTS for Inhibitors of Cell Surface uPA Generation; 330,000 compounds, 0.31% hits; cell surface uPA generation assay, qHTS; Potency, µM (top dose mostly 38.3 µM), for the others: at the top dose activity change, negative = inhibition, hits mostly inhibitors; active means well fitted inhibition curve with a large enough effect; inconclusive means small, poorly fitted or top-dose-only effect; inactive means no such curve, though single readings can be large or run the other way; tested in mouse RAW 264.7 cells; further: potency means the concentration at half of the fitted maximal effect; on the % scale 0 is the no-effect control and ±100 the full control effect; nearly all actives have a fitted effect of over 55% in size
GLP1R cytotox – qHTS of GLP-1 Receptor Inverse Agonists: Cytotox Screen | HEK293 cAMP-luciferase reporter cells, luminescence, 24 h | Potency, µM (top dose mostly 38.3 µM), without a hit: top-dose activity change, negative = inhibition, usual class: inhibitors | 410,000 compounds, 0.13% hits | AID 624418, 2012;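 further: loss of luciferase light is scored as toxicity; potency means the concentration at half of the fitted maximal effect; on the % scale 0 is the no-effect control and ±100 the full control effect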
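Quantitative HTS format, 1536 wells, 200 cells/uL seeded. Compounds: 23 nL, 24 h, 37 °C. Detection: luciferase reagent, luminescence at 12 min RT; decreased signal taken as cytotoxic.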
The depositor's hits bear a star; ! = not confirmed by another sample; [ ] = dose if it differs, or a comment. Unless noted, the call rests on the fitted dose curve; in most records, active means well fitted curve in the direction sought with a large enough effect; inconclusive means small, poorly fitted or top-dose-only effect, or another doubt; inactive means no such curve, though single readings can be large; an effect the other way counts as inactive or inconclusive.

Results for CCN1CCN(Cc2ccc(NC(=O)c3cc(NC(=O)c4cnnc5ccccc45)cc(OC)c3)cc2C(F)(F)F)CC1 ?
Mm-Cpn inhibitor: 2%; CCT modulator: -2; GLP-1R agonist: 2%; GLP-1R inv ag: 8.9µM*!; uPA surface inh: -1%; GLP1R cytotox: inconclusive

Results for O=C(COc1ccc(Cl)cc1)Nc1nc(-c2ccc(S(=O)(=O)N3CCOCC3)cc2)cs1 ?
Mm-Cpn inhibitor: 45µM*; CCT modulator: -1; GLP-1R agonist: -13%; GLP-1R inv ag: 0%; GLP1R cytotox: 21%

How did CCOc1ccc(NC(=O)NC23CC4CC(CC(C4)C2)C3)cc1 do in these assays?
Mm-Cpn inhibitor: 1%; CCT modulator: -2; GLP-1R agonist: 9%; GLP-1R inv ag: 2.5µM*; uPA surface inh: 1%; GLP1R cytotox: -8%

How did CCC1=Nc2cc(C(=O)NCc3ccco3)ccc2Sc2ccc(Cl)cc21 do in these assays?
Mm-Cpn inhibitor: 2%; CCT modulator: -5; GLP-1R agonist: 0%; GLP-1R inv ag: inconclusive; uPA surface inh: -8%; GLP1R cytotox: -35%

Results for O=C1C2C3CCCC3=C3CCCC3C2C(=O)N1c1cccc(Cl)c1 (centres undefined) ?
Mm-Cpn inhibitor: 1%; CCT modulator: 0; GLP-1R agonist: -2%; GLP-1R inv ag: 3.5µM*; uPA surface inh: 2%; GLP1R cytotox: 2%

Results for O=C(Nc1ccncc1)C1CCN(S(=O)(=O)c2ccc(Cl)c(C(F)(F)F)c2)CC1 ?
Mm-Cpn inhibitor: 1%; CCT modulator: -1; GLP-1R agonist: 6%; GLP-1R inv ag: inconclusive; uPA surface inh: 11µM*; GLP1R cytotox: 0%

Results for C=CCNCC(=O)N1N=C(c2ccc3ccccc3c2)CC1c1ccc(OC)cc1 (centres undefined) ?
Mm-Cpn inhibitor: -2%; CCT modulator: -1; GLP-1R agonist: 21%; GLP-1R inv ag: 13µM*; uPA surface inh: 3%; GLP1R cytotox: inconclusive

How did CCNc1c([N+](=O)[O-])c(=O)n(CC)c2ccccc12 do in these assays?
Mm-Cpn inhibitor: 1%; CCT modulator: -1; GLP-1R agonist: 23%; GLP-1R inv ag: 11%; uPA surface inh: -3%; GLP1R cytotox: 2%

How did CCCC(=O)Nc1ccc2c(c1)C(=O)NC2=O do in these assays?
Mm-Cpn inhibitor: -1%; CCT modulator: -1; GLP-1R agonist: 13%; GLP-1R inv ag: 10%; uPA surface inh: 3%; GLP1R cytotox: -17%

How did Cc1ccccc1-n1nnnc1SCC(=O)Nc1ccc(S(=O)(=O)N2CCCC2)cc1 do in these assays?
Mm-Cpn inhibitor: 0%; CCT modulator: -2; GLP-1R agonist: 3%; GLP-1R inv ag: 11µM*; uPA surface inh: -7%; GLP1R cytotox: -13%

Results for COc1cc(OC)c(OC)cc1CNc1sc2c(c1C(=O)Nc1ccccc1OC)CCC2 ?
GLP-1R inv ag: 17%; GLP1R cytotox: -15%

How did O=C(NC1CC1)c1ccc(CS(=O)c2ccccc2)o1 (centres undefined) do in these assays?
Mm-Cpn inhibitor: 0%; CCT modulator: 1; GLP-1R agonist: -4%; GLP-1R inv ag: 8%; uPA surface inh: 0%; GLP1R cytotox: -11%

How did O=C(c1ccc2ncsc2c1)N1CCCCC1 do in these assays?
Mm-Cpn inhibitor: 2%; CCT modulator: -36*; GLP-1R agonist: -3%; GLP-1R inv ag: 10%; uPA surface inh: -1%; GLP1R cytotox: -8%

What do the screens show for `O=c1c(-c2ccccc2)nc2ccccc2n1C(CCc1ccccc1)c1nc2ccccc2[nH]1` (centres undefined)?
GLP-1R inv ag: 10µM*; GLP1R cytotox: -15%

How did Cc1ccc2nc(C3CCCN3Cc3nc(CCC(C)C)no3)[nH]c2c1 (centres undefined) do in these assays?
Mm-Cpn inhibitor: -2%; CCT modulator: -2; GLP-1R agonist: -4%; GLP-1R inv ag: 7.1µM*; uPA surface inh: -3%; GLP1R cytotox: 3%

How did CCOc1ccc(Br)cc1CC(=O)O do in these assays?
CCT modulator: -3; GLP-1R agonist: -15%; GLP-1R inv ag: 0%; uPA surface inh: 2%; GLP1R cytotox: -5%

What do the screens show for `Clc1cccc(-n2ncc3c(NC4CCCCCC4)ncnc32)c1`?
GLP-1R inv ag: 10µM*; GLP1R cytotox: -32%

What do the screens show for `C[C@@H]1CN([C@@H](C)CO)C(=O)c2cc(NC(=O)c3ccccc3)ccc2O[C@@H](C)CCCCO[C@@H]1CN(C)Cc1ccc(C(F)(F)F)cc1`?
CCT modulator: -3; GLP-1R agonist: 17%; GLP-1R inv ag: 11µM*; GLP1R cytotox: -23%

How did Cc1ccc(C(=O)c2oc3ccccc3c2NC(=O)COc2ccccc2C)cc1 do in these assays?
GLP-1R agonist: -3%; GLP-1R inv ag: 12%; GLP1R cytotox: 4%

What do the screens show for `COc1ccc(NC(=O)Cn2c(=O)oc3cc(S(=O)(=O)NC4CCCC4)ccc32)cc1OC`?
GLP-1R inv ag: 11%; GLP1R cytotox: -8%

What do the screens show for `CCc1ccc(-n2c(N3CCN(c4ccc(F)cc4)CC3)nc3ccccc3c2=O)cc1`?
GLP-1R inv ag: 11µM*; GLP1R cytotox: 1%

What do the screens show for `Cc1ccc(C2C(=O)N(C3CCCCCC3)CC(=O)N2CCC2=CCCCC2)cc1` (centres undefined)?
GLP-1R inv ag: -5%; GLP1R cytotox: 5%

How did O=C(Nc1cccc(S(=O)(=O)N2CCCCCC2)c1)C1CCN(C(=O)c2ccc(Cl)cc2)CC1 do in these assays?
Mm-Cpn inhibitor: -2%; CCT modulator: -3; GLP-1R agonist: 13%; GLP-1R inv ag: 8.9µM*; uPA surface inh: -6%; GLP1R cytotox: -15%

What do the screens show for `Cc1ccc(C2N3CC4(C)CN2CC(c2ccccc2)(C3)C4=O)cc1` (centres undefined)?
GLP-1R inv ag: -12%; GLP1R cytotox: -4%
